# Experimental data published in ChEMBL document CHEMBL3988442, “University of Dundee, Small-Polar-MMV Screening Library” (2021).
# Out of some 48,000 compounds screened, about 13,000 (27%) showed an effect of 50% or more. The list shows a part of the results.
# Test system: Wolbachia pipientis
# Experiment: Anti-Wolbachia Cell-Based Screen
# Type: functional
# Set-up: scale not given: in the data most compounds retested in dose-response had high values
# Conditions: 5 µM
row,SMILES,Percent Effect
1,CC(Cn1cccn1)NC(=O)Nc1ccc(N2CCCC2)nc1 (centres undefined),-16.81%
2,Cc1ccc(N2CC[C@H]3[C@@H]2CCC(=O)N3CCN2CCOCC2)nn1.O=C(O)C(F)(F)F,-26.64%
3,COCCNC(=O)Cn1c(-c2ccco2)cc2cccnc21,97.97%
4,O=C(CC1CCCO1)NCc1ccccc1Cn1cncn1 (centres undefined),0.9316%
5,CS(=O)(=O)NC[C@]12COC[C@H]1CN(C(=O)c1ncccn1)C2,4.055%
6,CCC(C)(NC(=O)CCN1CCOC1=O)C(=O)OC (centres undefined),-2.045%
7,CNC(=O)CN(C(=O)c1ccccc1)[C@H]1C[C@H]2CCOC[C@H]2C1,119.3%
8,O=S(=O)(NCCC(O)c1cccs1)c1ccccc1Cl (centres undefined),10.54%
9,Cc1ccc([C@@H]2CN(C(=O)c3ccc[nH]3)C[C@H]2NC(=O)C2CC2)cc1,0.8109%
10,CS(=O)(=O)NCCC(=O)N1CCCC1c1noc(C2CC2)n1 (centres undefined),-8.062%
11,Cc1occc1C(=O)N1CCCC2(CCN(CCN3CCCC3)C2=O)C1.O=C(O)C(F)(F)F (centres undefined),-1.514%
12,CCn1cc(CN(C)S(=O)(=O)c2cc(Cl)ccc2Cl)cn1,2.949%
13,COCCN1CCC(CN(CC2CCCO2)C(=O)Cc2cccs2)CC1 (centres undefined),153.6%
14,CNc1ncc(CN(C)c2nc(C3CCCC3)nc3c2cnn3C)cn1,113.7%
15,Cc1nc(C)n(Cc2cccc(NC(=O)N(C)CCC(C)O)c2)n1 (centres undefined),-6.821%
16,OCCc1cc(CC2(NCc3ccc(C(F)(F)F)cc3)COC2)no1,1.711%
17,CCCS(=O)(=O)N1CCN(c2cc(-n3cnc(C)c3C)nc(C)n2)CC1,2.706%
18,NC(=O)CCCNC(=O)c1cc(Br)c2c(c1)OCCO2,-9.821%
19,C/C(=C/c1ccccc1)CNCc1cccc(C(N)=O)c1,-6.417%
20,CN(Cc1ccccc1O)C(=O)Nc1cc(F)cc(N2CCCC2)c1,-6.524%
21,COc1ccc(C2CCCN2c2nnc(C)s2)c(OC)c1 (centres undefined),6.611%
22,COc1ccc(-c2noc(CN3CC(n4cccn4)C3)n2)c(OC)c1,7.442%
23,CN1CCCCC12CCN(c1nncs1)CC2.O=C(O)C(F)(F)F,-22.78%
24,CCc1cc(C(=O)N2CCc3c(ncn3CCc3ccccc3)C2)[nH]n1,0.9556%
25,CC(C)N1CCC(NCc2cccnc2N(C)C)CC1,4.897%
26,Brc1ccc(NCCCOC2CCOCC2)nc1,3.889%
27,COc1cccc(CC(=O)N2CCc3ncnc(NCCO)c3CC2)c1,-0.2896%

row,SMILES,Percent Effect
1,Cc1cccc(C)c1NC(=O)c1cc(S(N)(=O)=O)c(C)o1,102.4%
2,Cc1nccn1-c1cncc(C2CCCN2Cc2cccnc2)n1 (centres undefined),117.3%
3,O=C(NCC1CCOC1)N1CCN(Cc2ccc3c(c2)CCO3)CC1 (centres undefined),-2.282%
4,COCCC1(CO)CCCN(C(=O)c2ccc(C(C)C)[nH]c2=O)C1 (centres undefined),9.971%
5,O=C1COC2(CCN(Cc3ccccn3)CC2)CN1CC1CC1,3.205%
6,Cc1cc(C)cc(-c2cccc(CC3(C(=O)O)CCOCC3)c2)c1,-21.94%
7,O=C(O)c1cc(-c2cccs2)nc2c(Cl)cnn12,80.97%
8,NCc1cccc(-c2cccnc2C(=O)NCCN2CCCC2)c1,177.6%
9,c1nc(N2CCN(Cc3nnnn3C3CC3)CC2)c2sccc2n1,-5.403%
10,O=C(CC1=CCCCC1)Nc1ccc(CN2C(=O)CCC2=O)cc1,-15.48%
11,Cc1ccc(CNC(=O)c2nc3c(o2)CN(c2ncccn2)C3)o1,-19.04%
12,O=C(CNc1cc(F)ccc1OC(F)F)NCC(F)(F)F,-13.2%
13,COc1ccc(-c2cc(C(=O)NCCn3ccnc3)n(C)n2)cc1,156.8%
14,CCC[C@]12CN3C[C@](CCC)(CN(C1)C3c1[nH]c(=O)[nH]c(=O)c1C)C2=O (some centres undefined),113.9%
15,Cc1cc(C)n(CC2CN(CCC(=O)NC3CCCCC3)CCO2)n1 (centres undefined),118.1%
16,COc1ccccc1C1(CNc2cc(C(=O)N(C)C)ccn2)CC1,-1.454%
17,Cn1cncc1CN1CCC2(CC1)COCCN(S(C)(=O)=O)C2.O=C(O)C(F)(F)F,124.1%
18,CC(C)c1cc(C(=O)NCC2CCCN(c3ncccn3)C2)n(C)n1 (centres undefined),135%
19,Cc1ccc(NC(=O)NC(C)c2nc[nH]n2)cc1 (centres undefined),-1.45%
20,COCCO[C@@H]1CCN(C(=O)c2ccc[nH]2)[C@H]1Cc1cnn(C)c1,-18.74%
21,Cc1ccn(CCC(=O)NC(C)Cc2ccco2)n1 (centres undefined),108%
22,N[C@H]1CC[C@@H](CN2CCCn3nc(CNC(=O)C4CCC4)cc3C2)CC1,11.2%
23,CC[C@@H](c1ccccc1)n1c(CCN)n[nH]c1=O,91.36%
24,O=C(Nc1cccnc1)c1noc2c1CN(S(=O)(=O)C1CC1)CC2,3.652%
25,Cc1cccc(-n2nc(CC(C)C)nc2[C@H](C)O)c1,-4.735%
26,CCCn1ncc(-c2ccnc(NC3CCCc4ccccc43)n2)c1C (centres undefined),-7.325%
27,FC1(F)CCN(Cc2ccncc2)CC12CCN(c1cccnc1)C2.O=C(O)C(F)(F)F.O=C(O)C(F)(F)F.O=C(O)C(F)(F)F (centres undefined),90.74%
